Laboratory results published in ChEMBL document CHEMBL3988442, “University of Dundee, Small-Polar-MMV Screening Library” (2021).

Columns and labels:
Format in all cases: functional
Parameters in all cases: scale not given: direction of the effect not stated beside the values
Settings in all cases: 30 µM
[1] = molecular target: T1, Aspartate--tRNA(Asp/Asn) ligase (Mycobacterium tuberculosis (strain ATCC 25618 / H37Rv)) (UniProt P9WFW3); experiment: Assay for Asp RNA synthetase-1 from Mycobacterium tuberculosis; further: in the data most compounds retested in dose-response had high values
T1 sequence (whole entry): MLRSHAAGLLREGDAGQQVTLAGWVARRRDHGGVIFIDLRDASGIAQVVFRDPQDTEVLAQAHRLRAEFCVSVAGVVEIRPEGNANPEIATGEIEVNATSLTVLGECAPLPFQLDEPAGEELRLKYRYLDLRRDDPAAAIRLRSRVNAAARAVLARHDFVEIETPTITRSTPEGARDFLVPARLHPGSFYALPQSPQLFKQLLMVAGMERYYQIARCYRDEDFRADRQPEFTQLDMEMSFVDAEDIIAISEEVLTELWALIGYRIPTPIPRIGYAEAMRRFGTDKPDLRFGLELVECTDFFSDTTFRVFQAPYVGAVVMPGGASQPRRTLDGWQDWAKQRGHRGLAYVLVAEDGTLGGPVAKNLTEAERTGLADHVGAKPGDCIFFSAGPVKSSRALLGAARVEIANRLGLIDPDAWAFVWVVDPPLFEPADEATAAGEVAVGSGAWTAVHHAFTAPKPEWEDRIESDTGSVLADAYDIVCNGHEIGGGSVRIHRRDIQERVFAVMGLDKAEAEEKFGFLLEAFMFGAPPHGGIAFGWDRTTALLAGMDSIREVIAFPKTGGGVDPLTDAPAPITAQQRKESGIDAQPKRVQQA

[2] = molecular target: Shiga toxin 2 (Escherichia coli O157:H7) (UniProt P09385+P09386); experiment: E. coli 0.157:H7 Shiga Toxin SOP - stx2 screening assay
[3] = molecular target: AMP-activated protein kinase, AMPK (Homo sapiens) (UniProt P54646+O43741+P54619+Q9UGJ0+Q9Y478+Q13131+Q9UGI9); experiment: AMP-dependent Kinase enzyme assay. An in vitro enzyme assay that detects ADP turnover that is directly proportional to AMPK activity. This uses naive AMPK that is activated during the assay with MK-8722

Structure (SMILES)	Percent Effect [1]	Percent Effect [2]	Percent Effect [3]
CN(CCC(F)(F)F)C(=O)C1CCCN1C(=O)OC(C)(C)C (centres undefined)	4.8%	-21.4%	
CCS(=O)(=O)N(C)CC(=O)Nc1ccc(Br)cn1	-2.34%	-12.9%	
Cc1nc2ccccc2nc1CN(C)CC1CCCN1c1cccnn1 (centres undefined)	1.76%	22.3%	
COc1cccc(CN(C)C(=O)CN2CC(n3nc(C)cc3C)C2)c1	1.62%	-22.3%	
Cc1nn(C)c(C)c1CNC1CCOc2ccccc21 (centres undefined)	-0.466%	8.07%	
Cc1cccc(COC[C@H]2CC[C@H]3[C@H](CCN3C(=O)CC3CC3)O2)n1	-1.43%	1.2%	
CCOc1ccccc1CSc1nnc(CC2CCS(=O)(=O)C2)n1C (centres undefined)	4.33%	4.92%	
COc1ccc(C2=CCN(C(=O)CN(C)CC(C)C#N)CC2)cc1 (centres undefined)	-3.34%	-65.5%	
CCc1nnc2n1CCN(CC(=O)Nc1sccc1C#N)C2	-0.787%	24.4%	
CNc1cncc(C2CCCN2C(=O)c2ccc3oc(C)cc3c2)n1 (centres undefined)	0.779%	-4.12%	
O=C(CCn1cncn1)NC1(c2cccc(Br)c2)CCC1	8.08%	-21.1%	
CS(=O)(=O)N1CCC(NC(=O)COc2ccc(Cl)c(Cl)c2)CC1	1.23%	-20.3%	
CC(C)c1ncncc1C(=O)NCCN1CCCS1(=O)=O	-2.86%	6.66%	
Cc1nn(C)cc1-c1cc(C(F)(F)F)c2c(C)nn(CC(=O)O)c2n1	4.84%	34.1%	
Cc1nc(CCNC(=O)NCc2ccc(N(C)C)nc2)cs1	-1.75%	6.63%	
COCCNC(=O)CN1CCN(c2nc(C)cs2)C(C)C1 (centres undefined)	-0.728%	-15.9%	
CC(NC(=O)c1cccs1)C(=O)NCc1cccnc1N1CCCCC1 (centres undefined)	-3.06%	11%	
Cc1nc(-c2ccccc2F)sc1C(=O)N1CCN(C)CC1	1.4%	-0.463%	
O=C(Cc1cccc(F)c1)NCCNCc1cccc(O)c1	4.95%	-12.7%	
Cc1nc(O)cc(C2CCN(Cc3cccc(F)c3F)C2)n1 (centres undefined)	-1.21%	-17.9%	
O=C(c1ccccn1)N1CCN(c2ccc(-c3cccnc3)nn2)CC1	-6.42%	-48.3%	
O=C(NCCNc1cnccn1)N1CCN(Cc2cccnc2)CC1	-4.35%	-68.8%	
CN(C)C(=O)NC[C@H]1OC[C@@H]2CCN(Cc3ccoc3)C[C@@H]21	1.28%	-22.6%	
Cc1cc(CN(C)Cc2cc3c(cc2OC(F)F)OCO3)on1	4.16%	19.4%	

Structure (SMILES)	Percent Effect [1]	Percent Effect [2]	Percent Effect [3]
Cc1nc(C)n(CC2CCCN2Cc2nc3ccccc3nc2C)n1 (centres undefined)	-11.8%	-7.98%	
CCOc1ccccc1C1CCCN1 (centres undefined)	2.67%	-3.4%	
CN(C(=O)C1CCCCC1)[C@@H]1CCC[C@@H](N2CCOCC2)[C@@H]1O	0.61%	-11.6%	
COCCNC(=O)Nc1ccc(F)c(C(N)=O)c1	3.91%	-19.7%	
Cc1nn(C)c(C)c1C1CCCN1C(=O)c1ccc(CN(C)C)cc1 (centres undefined)	-2.88%	-14%	
O=C(NC1CC1)[C@@H]1CCO[C@@H]2CCN(Cc3ccsc3)C[C@H]21	0.474%	-0.513%	
Cc1nc(C)c(CC(=O)N2CCCN(CC3CC3)C(C(C)C)C2)c(=O)[nH]1 (centres undefined)			-7.23%
CS(=O)(=O)c1ccc(C(O)CN2CCC(c3ccn[nH]3)CC2)cc1 (centres undefined)	-7.22%	-3.06%	
Cc1[nH]c(=O)[nH]c(=O)c1CC(=O)N1CCCN(CC2CC2)C(C(C)C)C1 (centres undefined)			3.13%
CCNc1cc2c(nn1)CCN(C(=O)c1ccc(CNC(C)=O)o1)C2	5.42%	-44.4%	
O=C(CCNC(=O)c1ccccc1N1CCOCC1)NC1CCCC1	-1.94%	-19.9%	
Cc1nn(C)c2cn(C(C)C(=O)NCc3cccnc3)nc12 (centres undefined)	-1.71%	-24.9%	
Cc1nc(CC(=O)N2CCCC[C@H](N(C)C)C2)cs1			-2.31%
CC(C)c1cc(N2CCC3(CC2)CN(C)CCN3C)ncn1			-4.27%
CCc1nc(CC(=O)NCC(Cc2ccc(F)cc2)C(N)=O)cs1 (centres undefined)	1.14%	3.77%	
COc1cc2cc(C(=O)O)n(C)c2cc1OC	-0.697%	-0.0542%	
CC(C)n1ncc2cc(NC(=O)N3CCC(N4CCCC4)C3)cnc21 (centres undefined)	-5.1%	-51.5%	
O=C(CSC1CCc2ccccc2NC1=O)NCCO (centres undefined)	0.805%	-11.3%	
Cc1cnn(CC(C)NCc2ccc(-n3cccn3)cc2)c1 (centres undefined)	-3.68%	-40%	
c1ccc2sc(CN3CCOC(Cn4cccn4)C3)nc2c1 (centres undefined)	-0.285%	27.3%	
O=C(c1ccco1)N1C[C@H]2CCCN(Cc3cccs3)[C@H]2C1	6.24%	-1.93%	
COc1c(CNC2CCc3cc(F)ccc32)c(C)nn1C (centres undefined)	-5.95%	7.74%	
CC(C)[C@@H]1CN(C(=O)C2(c3ccccc3)CCN(C)CC2)C[C@H]1C(=O)O			3.48%
